Molecules are shown by their SMILES. Records with an inconclusive call do not appear. A number with no mark means an inactive call. Calls come from the whole dose curve; as a rule, active = well fitted curve in either direction with a large enough effect (not every such curve was filed as active); inconclusive = small, poorly fitted or top-dose-only effect, or another doubt; inactive = flat fitted curve, though single readings scatter.

The values below come from PubChem BioAssay (NCATS).
% is set by controls: 0 for no effect and ±100 for the full control effect.

This assay in a line: NFAT Signaling Pathway (AID 444).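 Note: carbachol stimulus at about its EC50 of 1 µM final.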 To be noted: Jurkat NFAT-bla M1, carbachol, beta-lactamase ratio, 5 h; at 17.2 µM (top of the series) unless noted. The essentials: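 Jurkat cells carrying an NFAT-driven β-lactamase reporter and co-transfected muscarinic M1 receptor were treated with compound plus carbachol (1 uM final, an EC50 level) for 5 h at 37 °C. CCF4 loading followed for 1 h at RT; 460/530 nm ratio gave %activity.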
For the molecule `Cc1[nH]nc2cn[nH]c12`, the activity change, negative = inhibition is 6.17%. The same measure for `S=c1[nH]nc(-c2ccccc2)n1Cc1ccccc1`: -11.2%. In the case of `COc1cccc(OC)c1-c1nn2c(-c3ccco3)nnc2s1`, the activity change, negative = inhibition was -8.25%. With `CC1(C)CN(O)CCN1O`, the activity change, negative = inhibition was 0.875%. Then `Cc1cc(/C(O)=C2\C(=O)C(=O)N(CCN(C)C)C2c2ccncc2)ccc1OCc1ccccc1` (stereo not drawn), with 17.3%. The same measure for `COc1ccccc1NC(=O)CSc1nnc(-c2ccc(NC(C)=O)cc2)n1C`: -2.99%. Consider `CCOC(=O)c1c(C)[nH]c(/C(C)=N/O)c1C`, for which the activity change, negative = inhibition was 3.09%.

Turning to `COC(=O)CSc1nnc(C)c(=O)[nH]1`, the activity change, negative = inhibition was 3.42%.

`Cc1ccc2c(c1)C(CCN)C(=O)N2Cc1ccccc1` (stereo not drawn): the activity change, negative = inhibition is -9.23%. Then `CC(C)(C#N)C(C)(C)c1nn[nH]n1`, with 0.881%; and `Cc1cc(NC(CC(C)C)C(=O)O)nc(Cc2ccccc2)n1` (stereo not drawn), with 7.49%.

Consider `CCOC(=O)c1c(C)oc2ccc(OCC(=O)C(C)(C)C)cc12`, for which the activity change, negative = inhibition is 2.59%. Then `CCOC(=O)C1CCCN(c2nc3ccccc3nc2C(C#N)C(=O)OCCOC)C1` (stereo not drawn), with -3.48%. The same measure for `Cc1nn(CC(=O)NCCN2CCOCC2)c(=O)c2ccccc12`: 20%; for `CCc1ccc2c(c1)C(C)=CC(C)(C)N2`: 7.21%. The same measure for `Nc1nnnn1/N=C/c1ccccn1`: -4.47%; for `CCOC(=O)CC(C#N)c1cn(C)c2ccccc12` (stereo not drawn): -8.09%; for `Oc1ccc2ccccc2c1C=NC12CN3CCN(CN(C3)C1)C2`: -22.1%. Regarding `CCOC(=O)CNS(=O)(=O)c1cc(-c2n[nH]c(=O)c3ccccc23)ccc1C`, the activity change, negative = inhibition was 5.83%.

In the case of `O=C(CN1C2=NCCN2c2ccccc21)N1CCOCC1`, the activity change, negative = inhibition was -2.85%.

Consider `COc1cccc(NC(=O)CSC2=C(C#N)C(c3ccco3)C3=C(CCCC3=O)N2)c1` (stereo not drawn), for which the activity change, negative = inhibition is -16%. In the case of `OCCOCCNc1ncnc2c1cnn2-c1ccccc1`, the activity change, negative = inhibition was 1.59%. In the case of `CCN(CC)C(=O)CSC1=C(C#N)C(c2cccs2)C=C(C)N1` (stereo not drawn), the activity change, negative = inhibition was -9.19%. The same measure for `COc1ccccc1C(CC(=O)Nc1nccs1)c1ccco1` (stereo not drawn): -20.1%; for `Cn1c(=O)c2c(nc(Br)n2Cc2ccc3ccccc3c2)n(C)c1=O`: -13.6%; for `O=C(O)CC(NCc1ccco1)C(=O)OCCc1ccccc1` (stereo not drawn): 5.37%. The same measure for `CCSc1nnc(NC(=O)C(C)(C(F)(F)F)C(F)(F)F)s1`: -18.1%; for `COC(=O)COc1ccc(Oc2nc(SC)nc(N(C)C)n2)nn1`: 4.35%.
